Source: PubChem BioAssay (National Center for Advancing Translational Sciences (NCATS))
HT1080 IDH1KD tx: kills HT-1080 cells with IDH1 knockdown. HT-1080 IDH1 knockdown viability, ATP luminescence, 48 h. Potency, µM (doses to about 46.1 µM), for the others: at the highest dose activity, negative = toxicity, most hits filed as cytotoxic. 360,000 tested, 2% active;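 further: 0% = DMSO wells and -100% = cell-free medium wells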
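HT-1080-IDH1KD cells (IDH1 knocked down), 750/well in RPMI with 5% FBS, treated with compound 48 h at 37 degrees C. Viability by CellTiter-Glo luminescence, normalised to DMSO and no-cell wells; concentration-response curves classed.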
HT1080-NT tox: kills 2HG-producing HT-1080-NT fibrosarcoma cells | HT-1080-NT fibrosarcoma viability, CellTiter-Glo ATP luminescence, 48 h | Potency, µM (titrated, usually from 46.1 µM), for inactives: at the highest dose activity, negative = less viability, most hits filed as cytotoxic | 360,000 tested, 1.6% active | AID 686970;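 further: NT is the 2HG producing partner of a matched IDH1 knockdown line; 0% = DMSO-treated cells and -100% = media-only wells without cells; nearly all actives have a fitted effect of over 55% in size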
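HT-1080-NT fibrosarcoma cells (2HG-overproducing), 750 cells/well in RPMI with 5% FBS, dosed after 2 h and incubated 48 h at 37C. CellTiter-Glo luminescence normalized to DMSO and no-cell wells; concentration-response curves fitted and classed.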
KB-V1 cytotox: KB-V1 MDR subline cytotoxicity; KB-V1 MDR cells viability, CellTiter-Glo, 72 h; Potency, µM (doses to about 46.1 µM), usual class: cytotoxic; 400,000 tested, 3.4% active; AID 1347076; further: nearly all actives have a fitted effect of over 60% in size
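Luminescent ATP read-out (CellTiter-Glo, 10 min) measures survival of drug-selected KB-V1 MDR cells after 72 h, 37 degrees C compound exposure. Medium: phenol-red-free DMEM, 10% FBS. Values from fitted concentration-response curves.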
KB-3-1 cytotox: KB-3-1 parental cell cytotoxicity | 400,000 tested, 1.4% active | KB-3-1 viability, CellTiter-Glo ATP luminescence, 72 h | Potency, µM (highest dose often 46.1 µM), usual class: cytotoxic | AID 1347075; further: nearly all actives have a fitted effect of over 60% in size
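Parental KB-3-1 adenocarcinoma cells in phenol-red-free DMEM with 10% FBS were pin-treated with compounds at several concentrations, incubated 72 h at 37 °C, and viability read by CellTiter-Glo luminescence; concentration-effect curves were fitted after normalization.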
TDP1 cell noCPT: qHTS for Inhibitors of human tyrosyl-DNA phosphodiesterase 1 (TDP1): qHTS in cells in absence of CPT; Potency, µM (titrated, usually from 46.2 µM), without a hit: top-dose activity change, negative = growth inhibition, most hits filed as inhibitors; 420,000 tested, 15% active; AID 686978, 2013; DT40 Tdp1-/- hTDP1 cells, no CPT, ATP luminescence, 48 h; further: nearly all actives have a fitted effect of over 55% in size
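Growth kinetics read by CellTiter-Glo luminescence after ≥48 hr at 37 °C. Cells: DT40 Tdp1-/- stably carrying human TDP1, 400 per well, compound exposure in the absence of CPT (DMSO vehicle).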
TDP1 cell CPT: growth inhibition of DT40 Tdp1-/-;hTDP1 cells with camptothecin (screen for TDP1 inhibitors); chicken DT40 Tdp1-/-;hTDP1 cells + 20 nM CPT, ATP luminescence, 48 h; Potency, µM (doses to about 46.2 µM), inactives show at the highest dose activity change, negative = growth inhibition, most hits filed as inhibitors; 420,000 tested, 12% active; AID 686979; further: nearly all actives have a fitted effect of over 55% in size
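Chicken DT40 Tdp1-/- cells stably complemented with human TDP1 were seeded at 400 cells/well in medium containing 20 nM camptothecin, exposed to pin-transferred compounds, and grown at 37 °C for at least 48 hr. Viability was read as ATP luminescence.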
* = called active by the depositor; i = inactive; ? = inconclusive; / = not tested or not shown; ! = a repeat was not active. A selection: hits, their analogues and other compounds. The true share with any hit is near 19%. The call rests on the fitted dose curve; in most records, active means well fitted curve in the direction sought with a large enough effect; inconclusive means small, poorly fitted or top-dose-only effect, or another doubt; inactive means no such curve, though single readings can be large; an effect the other way counts as inactive or inconclusive. Unless noted, on the % scale 0 is the no-effect control and ±100 the full control effect; potency means the concentration at half of the fitted maximal effect.

SMILES	HT1080 IDH1KD tx	HT1080-NT tox	KB-V1 cytotox	KB-3-1 cytotox	TDP1 cell noCPT	TDP1 cell CPT
ON=C1c2ccccc2-c2ccc(O)cc21	?	?	i	i	-13%	?
Cc1c(C(=O)NCc2ccccc2)oc2ccc(S(=O)(=O)N3CCC4(CC3)OCCO4)cc12	-16%	-11%	i	i	21µM*	?
CCOC(=O)C1=C(C)N(c2ccccc2)C(=O)/C1=C\c1ccc(O)c(OC)c1	?	-17%	i	i	?	-43%
COc1cc(-c2noc(C)c2/C=C/c2ccc(OC(C)=O)cc2)cc(OC)c1OC	0.52µM*	0.37µM*	1.3µM*!	0.73µM*	0.82µM*	0.73µM*
CCNc1ncc2nc(-c3ccc(OC)cc3)c(=O)n(Cc3ccc(F)cc3)c2n1	/	/	/	/	6%	-11%
O=C(Nc1nnc(COc2ccc(F)cc2)s1)c1cccs1	?	-29%	i	i	-19%	-14%
CCOC(=O)C1=C(C)NC2=C(C(=O)c3ccccc32)C1c1cccnc1 (configuration not stated)	11%	11%	i	i	?	?
Cc1cn([C@@H](CCCCNC(=O)OC(C)(C)C)C(=O)NCCCCCCCCCCC(=O)N2CCN(C(=O)OC(C)(C)C)CC2)nn1	?	21µM*	i	?	7.3µM*	8.2µM*
CCOC(=O)N1CCc2c(sc3c2c(=O)n(Cc2ccccc2)c(=O)n3CC(=O)Nc2ccccc2F)C1	/	/	/	/	-4%	2%
O=C(NNC(=S)NC(=O)c1cccc([N+](=O)[O-])c1)c1ccc(Br)cc1	?	-9%	i	?	21µM*	16µM*
CCN(C(=O)COC(=O)Cn1c(=O)oc2ccccc21)c1c(N)n(Cc2ccccc2)c(=O)[nH]c1=O	-3%	-1%	i	i	13%	-2%
O=C(Nc1cccc(NC(=O)c2cccs2)c1)c1ccc(Br)o1	-7%	2%	i	i	21µM*	-25%
COc1ccc(-c2noc(-c3ccc(NC4CCCC4)c([N+](=O)[O-])c3)n2)cc1	/	/	i	i	-14%	-1%
COC(=O)c1ccc2nc(-c3ccccc3)c(Cc3cccc(F)c3)n2c1	-1%	2%	?	i	?	?
COc1ccc(C2=NN(C(=O)CSc3nccn3C)C(c3ccco3)C2)cc1 (configuration not stated)	-3%	-8%	i	i	?	18µM*
Cc1csc(NC(=O)c2ccc(S(=O)(=O)N3CCCC3)cc2)n1	2%	-1%	i	i	-25%	?
CCCCn1c(=O)nc2n(-c3ccc(Br)cc3)c3ccccc3cc-2c1=O	/	/	i	i	/	/
COc1cc(NC(=O)[C@@H]2CCCN(S(=O)(=O)c3cccc4cccnc34)C2)cc(OC)c1OC	-3%	-2%	i	i	13µM*	10µM*
COc1ccc(Nc2nc(-c3sc(C)nc3C)cs2)c(OC)c1	16µM*	?	?	7.3µM*	8.2µM*	6.5µM*
C=CCOc1cccn2c(N(C=O)Cc3ccccc3)c(CC)nc12	2%	8%	i	i	12µM*	13µM*
Cc1cc(C(=O)N/N=C/c2ccc(-c3ccccc3Cl)o2)n[nH]1	-1%	1%	23µM*	?	?	-28%
CCN1C(=O)/C(=c2\o/c(=C3\C=Cc4ccccc4N3CC)c(=O)n2CC)SC1=S	?	23%	i	i	-28%	-25%
COCc1cc(=O)[nH]c(Nc2nc3ccc(C)cc3o2)n1	?	4%	?	21µM*	4.6µM*	4.6µM*
Cc1cccc(C)c1NC(=O)COC(=O)c1cccc2c1C(=O)c1ccccc1C2=O	-7%	-4%	?	i	8.2µM*	12µM*
COc1ccc(NS(=O)(=O)c2cc(OC)ccc2NC(=O)c2cc(C)oc2C)cc1	5.8µM*	5.8µM*	?	?	2.6µM*	5.2µM*
SMILES	HT1080 IDH1KD tx	HT1080-NT tox	KB-V1 cytotox	KB-3-1 cytotox	TDP1 cell noCPT	TDP1 cell CPT
O=C(O)c1ccc(CSc2nnnn2-c2ccc(F)cc2)cc1	4%	1%	i	i	10%	-3%
COc1ccc(NC(=O)c2cc(S(=O)(=O)N3CCCCC3)cn2C)cc1Cl	/	/	i	i	-26%	-10%
COc1ccc2c(c1)CCC(=O)[C@H](O)C[C@H](c1ccccc1)OC2=O	-1%	-2%	i	i	?	?
COc1cc(NC(=O)c2ccc(F)cc2)c(OC)cc1Cl	-11%	-6%	i	i	-8%	-24%
COc1ccc(C(C#N)CC(=O)c2ccc(OCc3ccccc3)c(OC)c2)cc1OC (configuration not stated)	9%	-3%	?	i	?	?
O=C(COc1ccccc1Cl)NC(=S)Nc1cccc(NC(=O)c2ccccc2Cl)c1	0%	-10%	i	i	-20%	-10%
COCCCNC(=O)c1cccc2c(-c3ccc(OC)cc3C)coc12	?	?	?	?	?	18µM*
CCn1c2ccccc2c2cc(CN3CCOc4ccc(C(O)c5cccnc5)cc4C3)ccc21 (configuration not stated)	/	/	/	/	26µM*	?
CCOc1cc(N2CCOCC2)c(OCC)cc1NC(=O)COC(=O)c1cc2ccccc2cc1O	7%	8%	?	i	?	?
COCCNC(=O)/C(C#N)=C/c1cc(C)n(C2CCCCC2)c1C	0%	-18%	?	i	16µM*	?
CCC(C)C(NC(=O)C1CCC(C)CC1)C(=O)NCc1cccnc1 (configuration not stated)	17%	6%	i	i	-24%	-20%
